HCV inhibitor = qHTS Assay for Inhibitors of Hepatitis C Virus (HCV). Huh7.5.1 HCVcc-Cre infection, luciferase reporter, 44 h. Potency, µM (highest dose often 41.8 µM), usual class: inhibitors. actives 3.4% (n = 340,000); active = well fitted inhibition curve with a large enough effect; inconclusive = small, poorly fitted or top-dose-only effect, or another doubt; inactive = no such curve, though single readings can be large or run the other way
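After 44 h co-culture of compound, cells and HCVcc-Cre (~0.5 moi), substrate is added for 15 min at room temperature and luciferase measured over 15 sec. Cells were seeded at 1,000/well and pre-cultured 4 h.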
VACV Venus inh = qHTS for Stage-Specific Inhibitors of Vaccinia Orthopoxvirus: Venus Reporter Primary qHTS. actives 0.46% (n = 330,000). Potency, µM (series often up to 36.5 µM), most hits filed as inhibitors. AID 720580, 2013. Vaccinia virus Venus reporter expression, fluorescence; calls by dose curve; tested in A549 cells; also: nearly all actives have a fitted effect of over 30% in size
VACV mCherry inh = qHTS for Stage-Specific Inhibitors of Vaccinia Orthopoxvirus: mCherry Reporter Primary qHTS; Vaccinia virus mCherry reporter infection, fluorescence; Potency, µM (series often up to 36.5 µM), usual class: inhibitors; actives 0.63% (n = 310,000); AID 720579, 2013; calls by dose curve; tested in A549 cells; also: nearly all actives have a fitted effect of over 35% in size
Lassa entry inh = qHTS for Inhibitors of binding or entry into cells for Lassa Virus; Lassa virus pseudotype entry inhibition, cell reporter; Potency, µM (series often up to 37.9 µM), actives largely listed as inhibitors; actives 1.2% (n = 300,000); AID 540256, 2011; calls by dose curve; tested in HEK293 cells; also: nearly all actives have a fitted effect of over 50% in size
MARV entry inh = qHTS for inhibitors of binding or entry into cells for Marburg Virus; Potency, µM (doses to about 37.8 µM), most hits filed as inhibitors; AID 540276, 2011; actives 1.8% (n = 300,000); Marburg virus pseudotyped entry inhibition, cell reporter; calls by dose curve; tested in HEK293 cells
HCMV inh = qHTS Assay for inhibitors of the human cytomegalovirus (HCMV). actives 4.5% (n = 410,000). activity change, negative = inhibition, % at 57.5 µM. AID 1259415, 2018. HFF cells, HCMV-luciferase reporter, 72 h; stronger effect = lower value; in the data active = activity change below about -60%; inconclusive = no clear call, values can overlap the other calls; inactive = above about -39%
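Compounds were evaluated in HFFs infected with an HCMV luciferase reporter virus (MOI 1 PFU/cell). Luciferase in lysates collected 72 h post infection served as the replication measure.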
Numbers stand for hits; . = inactive; ? = inconclusive; / = not tested or not shown; [ ] = remark or other dose. A selection: hits, their analogues and other compounds. The true share with any hit is near 7.8%.

SMILES | HCV inhibitor | VACV Venus inh | VACV mCherry inh | Lassa entry inh | MARV entry inh | HCMV inh
CC(=O)c1c(C)[nH]c(C(=O)NCCc2cccc(C)c2)c1C | ? | ? | ? | . | . | .
O=C(NCCc1ccc(F)cc1)c1cc2ccccc2oc1=O | . | / | / | / | / | .
CCOc1cc(C2c3c(n[nH]c3C)C(=O)N2c2ccc(C)cc2)ccc1O (stereo not given) | ? | / | / | . | . | -81
O=C(NCc1ccccc1Cl)c1cnc2sc(N3CCOCC3)nn2c1=O | / | . | . | . | / | .
CCCn1c(CN2CCN(c3ccc(OC)cc3)CC2)nc2c1c(=O)[nH]c(=O)n2C | / | . | . | . | . | .
N=c1ccn(Cc2c(Cl)cccc2Cl)cc1 | ? | . | . | . | ? | -78.3
Cc1c(C(=O)NCCc2cccnc2)cnn1-c1nccc(-c2ccccc2F)n1 | / | . | . | / | / | /
CC(=O)n1c2ccccc2c2nc3ccccc3nc21 | . | / | / | / | / | /
O=C(COC(=O)/C=C/c1ccc(OC(F)F)cc1)NCc1cccs1 | . | . | . | ? | . | -64
Cc1ccc(S(=O)(=O)N2CCN(c3ncnc4scc(-c5ccccc5)c34)CC2)cc1 | ? | . | . | 11.2µM | ? | .
COc1ccccc1C(=O)NCCn1cc(SCc2ccc(C)cc2)c2ccccc21 | / | . | . | ? | ? | .
COc1ccc(NC(=O)CN(c2ccc([N+](=O)[O-])cc2)S(=O)(=O)c2ccccc2)c(OC)c1 | ? | . | . | . | . | .
COc1ncnc2sc(-c3ccccc3)cc12 | ? | . | . | . | . | .
N#Cc1c(-c2ccccc2)c(-c2ccccc2)n(Cc2ccco2)c1NC(=O)c1cccs1 | 2.8µM | . | . | ? | ? | .
COc1cccc(NC(=O)Nc2cccnc2)c1 | . | / | / | / | / | .
COc1ccc(C(=O)C(C(=O)Nc2c(C)cccc2C)N(C(=O)Cc2ccc([N+](=O)[O-])cc2)c2ccccc2)cc1 (stereo not given) | / | / | / | / | / | .
CCN(CC(=O)NCc1ccc(F)cc1)CC(=O)NC1CCCC1 | 0.891µM | . | . | . | . | .
COc1ccc(-c2nnc(-c3ccc(C)cc3)o2)cc1 | . | . | . | . | ? | .
CC(=O)OC1CC[C@]2(C)C(CC[C@@]3(C)C2C(=O)C=C2C4C(C)C(C)CC[C@@]4(C(=O)O)CCC23C)C1(C)C (stereo not given in full) | / | . | . | / | / | /
CC(C)C(CCNCc1ccccn1)c1ccc(Cl)cc1 (stereo not given) | ? | . | . | . | ? | ?
C/C(=N\Nc1cc(N2CCOCC2)nc(C)n1)c1ccc(F)cc1 | ? | . | . | ? | 2.8µM | .
COc1ccc(C2C(O)C(c3c[nH]c4ccccc34)=NN2C(=O)CCl)cc1 (stereo not given) | 0.56µM | ? | ? | ? | 3.2µM | -104
CCCN1CCc2nc(N3CCN(c4ncccn4)CC3)ncc2C1 | / | . | . | . | / | .
COc1cccc(CSc2nc3sc(C)c(C)c3c(=O)n2Cc2ccco2)c1 | . | / | / | ? | 15µM | .
Cc1cc(NC(=O)CCC(=O)N(c2ccc(F)cc2)C2(C(=O)NC3CCCCC3)CCCC2)no1 | . | ? | . | . | 11µM | .
SMILES | HCV inhibitor | VACV Venus inh | VACV mCherry inh | Lassa entry inh | MARV entry inh | HCMV inh
FC(F)(F)c1nc2ccccc2n2c(-c3ccc(Cl)cc3Cl)nnc12 | . | . | / | . | . | .
N#Cc1cc2c(nc1SCC(=O)Nc1cccc(C(F)(F)F)c1)C1CCN2CC1 | / | . | . | . | . | ?
CC(Nc1nc(-c2ccc(F)cc2)cs1)c1nc2cc(Cl)c(N3CCCCC3)cc2n1CCCO (stereo not given) | ? | ? | ? | / | / | -65.4
CCCCCCCCCCCCCC(=O)O[C@@H]1[C@@H](C)[C@@]2(O)[C@@H](C=C(CO)C[C@@]3(O)C(=O)C(C)=C[C@@H]23)C2C(C)(C)[C@@]21OC(C)=O (stereo not given in full) | / | / | / | 6.5µM | 22µM | /
COc1ccc(-c2coc3cc(O)cc(O)c3c2=O)cc1 | .[8.37 µM] | . | . | ? | ? | .
C=CCC(O)(CCN1CCCCC1)c1ccccc1 (stereo not given) | . | . | / | . | ? | .
Cc1ccc(CNC(=O)c2cc3c(C)nc4ccccc4c3o2)cc1 | ? | . | . | / | / | -70
